This passage reports Potency and activity change, negative = inhibition results from PubChem BioAssay (NCATS).

Experiment [1] relates to Zika virus NS2B-NS3 protease (unlinked complex). Kind of experiment: Primary screen GU Rhodamine qHTS for Zika virus inhibitors: Unlinked NS2B-NS3 protease assay (AID 1347159). Also: nearly all actives have a fitted effect of over 60% in size. Put shortly: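 In dose–response format, inhibition of unlinked protease (25 nM) was measured with 1.5 microM bis-peptide Rhodamine110 substrate. Aprotinin served as the intraplate control.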
Experiment [2] concerns Zika virus NS2B-NS3 protease (linked construct). Kind of experiment: Primary screen NINDS Rhodamine qHTS for Zika virus inhibitors (AID 1347160). Also: nearly all actives have a fitted effect of over 55% in size. Put shortly: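 Each compound, titrated, sat 15 min with 25 nM linked protease before 1.5 microM Rhodamine110 substrate went in. Fluorescence gain over the next 15 min, in pH 8.0 Tris with Tween 20, gave Hill-fitted curves.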
In general terms: Quantitative high-throughput screening tests each substance at several concentrations.

Records with an inconclusive call do not appear. Unmarked numbers belong to inactive results. The source made the active and inactive calls. Calls follow the shape of the dose curve; as a rule, active = well fitted inhibition curve with a large enough effect; inconclusive = small, poorly fitted or top-dose-only effect; inactive = no such curve, though single readings can be large or run the other way. *1 amine or outer side, *2 acyl side, *3 side chain or, on linkers, in order; H or OH if unused. Where a SMILES comes first, the peptide text is derived from it. Bridges are numbered along the chain shown (N, C = ends). X6 = O=C(CCC[*:2])[*:1]
% is scaled to controls: 0 for no effect and ±100 for the full control effect; potency is read from the fitted curve at half-maximal effect.

Consider `NS(=O)(=O)OC[C@@H]1C[C@@H](n2ccc3c(N[C@H]4CCc5ccccc54)ncnc32)C[C@@H]1O`, for which the Potency result in experiment [1] and in experiment [2] was “inactive” each time.
Consider `CC(=O)O[C@@H]1[C@@H](OC(=O)/C=C/c2ccccc2)[C@H](C)O[C@@H](O[C@H]2[C@@H]3C=CO[C@@H](O[C@@H]4O[C@H](CO)[C@@H](O)[C@H](O)[C@H]4O)[C@@H]3[C@@]3(CO)O[C@@H]23)[C@@H]1OC(C)=O`, for which the Potency result in experiment [1] and in experiment [2] was “inactive” each time.
Regarding `COC12CC3C(C(C)C1=CC(=O)O2)C(O)C(OC(C)=O)C1C(C)(C)C(OC(C)=O)CCC31C` (stereo not given), the Potency result in experiment [1] and in experiment [2] was “inactive” in each case.
Turning to `C=C1CC23CC1(O)CCC2C1=CC2OC(=O)C(C)(C2O)C1C3C(=O)O` (stereo not given), the Potency result in experiment [1] and in experiment [2] was “inactive” each time.
Consider `C=C1CCC(OC(C)=O)C2(C)CC3(O)OC(=O)C(C)=C3CC12` (stereo not given), for which the Potency result in experiment [1] and in experiment [2] was “inactive” each time.
With `CC(=O)OCCC(C)CCC1C(C)(O)CCC2C(C)(C)CCCC21C` (stereo not given), the Potency is 8.91 µM (active) in experiment [1] and 11.2 µM (active) in experiment [2].
As to `C(#Cc1cccc(CN2CCOCC2)c1)CCN1CCCCC1`, the Potency entry in experiment [1] and in experiment [2] was “inactive” each time.
With `FC(F)(F)c1cc(C(F)(F)F)c2ccc3nc(-c4nnco4)cn3c2n1`, the Potency result in experiment [1] and in experiment [2] was “inactive” throughout.
With `C/C=C(\C)C(=O)O[C@@H](C)[C@H]1CC[C@]2(O)C3CCC4C[C@@H](OC5CC(OC)C(OC6CC(OC)C(OC7CC(OC)C(OC8OC(C)C(OC9OC(CO)C(O)C(O)C9O)C(OC)C8O)C(C)O7)C(C)O6)C(C)O5)CC[C@]4(C)C3[C@H](O)[C@@H](O)[C@]12C` (stereo not given in full), the results for the activity change, negative = inhibition in experiment [1] and in experiment [2] were -1.05% [at 19.1 µM] and 6.1% [at 10.7 µM], respectively.
For the compound `CC1(CO)CC2C(O)C(=O)C3(CO)CC3(C)C2C1` (stereo not given), the Potency result in experiment [1] and in experiment [2] was “inactive” in each case.
As for `COc1ncc(-c2ccc3c(Nc4cc(Oc5cc(F)cc(F)c5)cc(C(=O)O)c4)c(S(=O)(=O)NC4CC4)cnc3c2)c(OC)n1`, the Potency in experiment [1] is 8.91 µM (active); in experiment [2], 14.1 µM (active).
Regarding `OCC1OC(Oc2cc(O)c3c(c2)OC(c2ccc(O)cc2)C(O)C3)C(O)C1O` (stereo not given), the Potency result in experiment [1] and in experiment [2] was “inactive” in each case.
For `C[C@@H]1C[C@H](O)/C=C/[C@H](O)[C@@H](O)CC(=O)O1`, the Potency result in experiment [1] and in experiment [2] was “inactive” in each case.
With `CN1CCC(c2c[nH]c3ccc(NC(=O)c4ccc(F)cc4)cc23)CC1`, the Potency entry in experiment [1] and in experiment [2] was “inactive” in each case.
For the compound `COC(=O)C12C(=O)C(C)=C(O)C1(C)C(C)=CC1C34CCC(OC3=O)C(C)(C)C4CCC12C` (stereo not given), the Potency result in experiment [1] and in experiment [2] was “inactive” throughout.
Turning to `CC1=CC(=O)C[C@H]2[C@@H]1CC[C@@H](C)[C@]21CO[C@H](c2ccoc2)C1=O`, the Potency result in experiment [1] and in experiment [2] was “inactive” in each case.
With `CC[C@H](C)[C@@H]1NC(=O)[C@H](Cc2ccc(OC)cc2)NC(=O)CCCSC[C@@H](C(=O)N2CCC[C@H]2C(=O)N[C@@H](CC(C)C)C(=O)NCC(N)=O)NC(=O)[C@H](CC(N)=O)NC(=O)[C@H](CCC(N)=O)NC1=O` (Y(Me)IQNCPLG-NH2; linker N-5 via X6), the Potency entry in experiment [1] and in experiment [2] was “inactive” each time.
In the case of `CCCCCCc1cccc(NC(=O)[C@H](N)CCP(=O)(O)O)c1`, the Potency entry in experiment [1] and in experiment [2] was “inactive” throughout.
For the compound `CO[C@H]1C=C2C(CC[C@H](O[C@@H]3O[C@H](CO)[C@@H](O)[C@@H](O)[C@H]3O)C2(C)C)[C@]2(C)CC[C@]3(C)C([C@H](C)C(O)C(C=C(C)C)O[C@@H]4O[C@H](CO)[C@@H](O)[C@@H](O)[C@H]4O)CC[C@@]3(C)C12` (stereo not given in full), the Potency entry in experiment [1] and in experiment [2] was “inactive” throughout.
Regarding `CCS(=O)(=O)N1CCC([C@@H](C)n2c(C)c(C(=O)NCc3c(OC)cc(C)[nH]c3=O)c3ccccc32)CC1`, the Potency result in experiment [1] and in experiment [2] was “inactive” in each case.
As for `CCc1cc2c(=O)c(-c3nc4ccccc4s3)coc2c(CN2CCCCC2)c1O`, the Potency in experiment [1] is 12.6 µM (active). Moreover, the Potency result in experiment [2] is “inactive”.
The matching figures for `CCCOc1ccn2c(C(C)=O)cc(-c3ccccc3S(C)(=O)=O)c2c1`: “inactive” and “inactive”.
Consider `COc1c(OC2OC(CO)C(O)C(O)C2O)ccc(O)c1C(=O)OCc1ccccc1O[C@@H]1O[C@H](CO)[C@@H](O)[C@H](O)[C@H]1O` (stereo not given in full), for which the Potency result in experiment [1] and in experiment [2] was “inactive” each time.
With `O=C(/C=C/c1ccc(O)cc1)O[C@H]1[C@@H]2C=CO[C@@H](O[C@@H]3O[C@H](CO)[C@@H](O)[C@H](O)[C@H]3O)[C@@H]2[C@@]2(CO)O[C@@H]12`, the Potency entry in experiment [1] and in experiment [2] was “inactive” each time.
Consider `CC1(C)C[C@H]2C3=CCC4[C@@]5(C)CC[C@H](O[C@H]6O[C@H](C(=O)O)[C@@H](O)[C@H](O)[C@H]6O[C@H]6O[C@H](CO)[C@@H](O)[C@H](O)[C@H]6O[C@@H]6O[C@H](CO)[C@@H](O)[C@H](O)[C@H]6O)[C@](C)(CO)C5CC[C@@]4(C)[C@]3(C)CC[C@@]2(C)[C@H](O[C@@H]2OC[C@H](O)[C@H](OC3O[C@H](CO)[C@@H](O)[C@H](O)[C@H]3O)[C@H]2O)[C@@H]1O` (stereo not given in full), for which the activity change, negative = inhibition was 6.08% [at 19.1 µM] in experiment [1] and -4.25% [at 10.7 µM] in experiment [2].
